Measurements published in PubChem BioAssay (Tox21).
Results filed as inconclusive are left out. Calls of active or inactive are those of the source. Unless noted, calls follow the shape of the full dose curve.

What was measured:
[1] = Nuclear factor erythroid 2-related factor 2/antioxidant responsive element (Nrf2/ARE) small molecule agonists: qHTS cell viability counter screen in human keratinocytes (AID 1919968; active = well fitted curve in the direction sought with a large enough effect in the repeat runs; an effect the other way counts as inactive or inconclusive; also: nearly all actives have a fitted effect of over 55% in size)
How it was run: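 Seed 1,500 KeratinoSens cells per well, then incubate 5 h at 37 C/5% CO2. Add compounds in DMSO and incubate 23 h. Add CellTiter-Fluor, wait 1 h and read fluorescence.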

[2] = Nuclear factor erythroid 2-related factor 2/antioxidant responsive element (Nrf2/ARE) small molecule agonists: luciferase reporter gene qHTS assay in human keratinocytes (AID 1919969); also: nearly all actives have a fitted effect of over 35% in size
[3] = target: Gonadotropin-releasing hormone receptor (Homo sapiens) (UniProt P30968); assay: Human gonadotropin-releasing hormone receptor (GnRHR) small molecule agonists, calcium flux assay in GnRHR-HEK293 cells (AID 1920063); also: nearly all actives have a fitted effect of over 35% in size
Gonadotropin-releasing hormone receptor (Homo sapiens), sequence (P30968 whole entry, looked up): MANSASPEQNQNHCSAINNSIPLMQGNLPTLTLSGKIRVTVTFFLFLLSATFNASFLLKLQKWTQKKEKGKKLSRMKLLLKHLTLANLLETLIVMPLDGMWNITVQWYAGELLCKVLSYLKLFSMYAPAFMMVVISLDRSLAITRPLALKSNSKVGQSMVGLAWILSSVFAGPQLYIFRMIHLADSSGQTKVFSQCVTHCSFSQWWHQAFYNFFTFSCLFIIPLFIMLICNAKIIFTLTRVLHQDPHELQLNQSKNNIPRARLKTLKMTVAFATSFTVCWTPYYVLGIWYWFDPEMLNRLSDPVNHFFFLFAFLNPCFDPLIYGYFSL
How it was run: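 Cells: HEK293 stably expressing human GnRHR. Steps: overnight (18 h) culture, 1 h calcium dye loading at 37 C, compound addition, kinetic fluorescence read at 480/540 nm. Each compound tested at 15 concentrations in triplicate.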

[4] = target: KiSS-1 receptor (Homo sapiens) (UniProt Q969F8); assay: Human kisspeptin (KISS1R) small molecule agonists, calcium flux assay in KISS1R-HEK293 cells (AID 1920064; active = well fitted curve in the direction sought with a large enough effect in the repeat runs; an effect the other way counts as inactive or inconclusive)
KiSS-1 receptor (Homo sapiens), sequence (Q969F8 whole entry, looked up): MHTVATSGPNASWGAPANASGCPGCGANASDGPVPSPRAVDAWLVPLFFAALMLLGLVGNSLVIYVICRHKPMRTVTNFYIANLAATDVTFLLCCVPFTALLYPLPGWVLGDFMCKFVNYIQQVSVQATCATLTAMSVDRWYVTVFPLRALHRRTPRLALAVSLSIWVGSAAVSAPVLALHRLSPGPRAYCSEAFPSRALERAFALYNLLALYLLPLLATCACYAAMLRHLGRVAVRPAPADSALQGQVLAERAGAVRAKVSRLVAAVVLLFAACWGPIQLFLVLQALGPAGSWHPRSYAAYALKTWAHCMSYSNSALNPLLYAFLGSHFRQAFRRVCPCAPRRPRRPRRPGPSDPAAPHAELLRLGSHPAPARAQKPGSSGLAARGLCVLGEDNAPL
How it was run: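 Cells plated and incubated 18 h; dye added, 1 h at 37 C; compounds in DMSO pinned in; signal read at 480/540 nm every second for 3 min. Each compound tested at 15 concentrations in triplicate.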

[5] = G protein-coupled receptor (GPCR) small molecule agonists, calcium flux assay: HEK293 wild type cell line counter screen (AID 1920065)
How it was run: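 Counter-screen of the Tox21 10K library for non-specific calcium release: dye-loaded cells received compounds in DMSO and were monitored by kinetic fluorescence (480/540 nm, 3 min). Fifteen concentrations, run in triplicate.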

[6] = p53 small molecule agonists, cell-based qHTS assay with human liver microsomes (AID 1963577)
How it was run: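 p53RE-bla reporter cells were pre-incubated 5 h at 37 C, then treated with compounds plus human liver microsomes (0.5 mg/mL final) and NADPH (0.5 mg/mL final) for 16 h at 37 C. Beta-lactamase activity was read by LiveBLAzer fluorescence after 2 h at room temperature.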

[7] = p53 small molecule agonists, cell-based qHTS assay with rat liver microsomes (AID 1963578)
How it was run: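 p53RE-bla cells were exposed to compounds together with rat liver microsomes (0.5 mg/mL final) and NADPH (0.5 mg/mL final) for 16 h at 37 C, then read by LiveBLAzer beta-lactamase fluorescence after 2 h at room temperature.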

[8] = p53 small molecule agonists, cell-based qHTS assay with human liver microsomes: qHTS cell viability counter screen (AID 1963579); also: nearly all actives have a fitted effect of over 45% in size
How it was run: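 p53RE-bla cells (4,000/well) were pre-incubated 5 h at 37 C, then given compounds in DMSO plus human liver microsomes (0.5 mg/mL final) and NADPH (0.5 mg/mL final) for 16 h at 37 C. Viability was read by CellTiter-Glo luminescence.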

[9] = p53 small molecule agonists, cell-based qHTS assay with rat liver microsomes: qHTS cell viability counter screen (AID 1963580); also: nearly all actives have a fitted effect of over 45% in size
How it was run: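 HCT-116 p53RE-bla, 4,000 cells/well, 5 h pre-incubation; cpd + rat liver microsomes 0.5 mg/mL + NADPH 0.5 mg/mL (final); 16 h, 37 C; CellTiter-Glo, 30 min RT; luminescence.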

[10] = p53 small molecule agonists, cell-based qHTS assay: qHTS cell viability counter screen (AID 1963581); also: nearly all actives have a fitted effect of over 45% in size
How it was run: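 Cells: HCT-116 with p53 response element-driven beta-lactamase. Treatment: 16 h, 37 C, compounds in DMSO. Read: CellTiter-Glo luminescence after 30 min RT.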

[11] = p53 small molecule agonists, cell-based qHTS assay (AID 1963582; active = well fitted activation curve with a large enough effect in the signal ratio in the repeat runs, not every such curve was filed as active; the % refers to the signal ratio)
How it was run: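 Quantitative HTS in p53RE-bla cells: after a 5 h settling period, compounds delivered in DMSO were left on cells for 16 h at 37 C, and reporter induction was measured as fluorescence following 2 h substrate loading.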

[12] = target: 5-hydroxytryptamine receptor 2A (Homo sapiens) (UniProt P28223); assay: 5-hydroxytryptamine receptor 2A (HTR2A) small molecule antagonists, cell-based qHTS assay (AID 1963586); also: nearly all actives have a fitted effect of over 45% in size
5-hydroxytryptamine receptor 2A (Homo sapiens), sequence (P28223 whole entry, looked up): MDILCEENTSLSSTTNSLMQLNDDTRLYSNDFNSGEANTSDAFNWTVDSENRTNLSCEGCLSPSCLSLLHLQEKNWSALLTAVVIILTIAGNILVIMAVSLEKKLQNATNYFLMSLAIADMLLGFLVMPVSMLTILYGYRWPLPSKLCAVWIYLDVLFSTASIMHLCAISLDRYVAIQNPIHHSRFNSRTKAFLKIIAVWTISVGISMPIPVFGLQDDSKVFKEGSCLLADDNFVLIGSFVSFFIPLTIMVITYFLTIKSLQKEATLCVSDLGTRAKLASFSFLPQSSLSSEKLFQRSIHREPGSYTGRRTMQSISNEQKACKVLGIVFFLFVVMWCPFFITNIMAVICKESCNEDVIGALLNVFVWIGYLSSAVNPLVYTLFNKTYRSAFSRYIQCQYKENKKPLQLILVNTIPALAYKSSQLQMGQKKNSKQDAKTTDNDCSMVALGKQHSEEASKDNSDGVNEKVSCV
How it was run: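 Antagonist-mode intracellular calcium assay: DOI (4 nM) added after 5 min compound pre-incubation at room temperature to dye-loaded HTR2A-CHO cells. Fluorescence followed for 3 min, sampled every second.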

[13] = target: 5-hydroxytryptamine receptor 2A (Homo sapiens) (UniProt P28223); assay: 5-hydroxytryptamine receptor 2A (HTR2A) small molecule agonists, cell-based qHTS assay (AID 1963587); also: nearly all actives have a fitted effect of over 30% in size
How it was run: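 Kinetic calcium-flux fluorescence (2 min, 1 sec intervals) after compound addition in agonist mode. HTR2A-CHO cells were cultured 18 h, then dye-loaded 1 h at 37 C.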

[14] = target: Muscarinic acetylcholine receptor M1 (Homo sapiens) (UniProt P11229); assay: Cholinergic receptor muscarinic 1 (CHRM1) small molecule antagonists, cell-based qHTS assay (AID 1963588); also: nearly all actives have a fitted effect of over 40% in size
Muscarinic acetylcholine receptor M1 (Homo sapiens), sequence (P11229 whole entry, looked up): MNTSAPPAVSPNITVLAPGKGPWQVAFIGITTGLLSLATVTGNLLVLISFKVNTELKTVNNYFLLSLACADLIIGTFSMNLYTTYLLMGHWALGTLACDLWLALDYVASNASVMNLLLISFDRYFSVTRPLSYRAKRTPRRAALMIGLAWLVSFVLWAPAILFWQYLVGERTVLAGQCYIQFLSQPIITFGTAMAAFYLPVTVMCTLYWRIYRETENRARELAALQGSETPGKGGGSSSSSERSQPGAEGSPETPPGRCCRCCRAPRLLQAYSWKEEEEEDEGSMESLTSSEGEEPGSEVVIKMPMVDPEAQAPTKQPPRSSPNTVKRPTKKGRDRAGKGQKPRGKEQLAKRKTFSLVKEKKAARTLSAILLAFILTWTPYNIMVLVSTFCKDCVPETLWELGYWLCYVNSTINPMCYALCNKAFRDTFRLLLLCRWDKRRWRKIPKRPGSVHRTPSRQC
How it was run: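 CHRM1-CHO calcium-flux assay, antagonist mode. Cells were seeded 18 h, dye-loaded 1 h at 37 C and given compound for 5 min at RT, then acetylcholine was added at 50nM. FDSS fluorescence was read 3 min; 15 concentrations, three runs.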

[15] = target: Muscarinic acetylcholine receptor M1 (Homo sapiens) (UniProt P11229); assay: Cholinergic receptor muscarinic 1 (CHRM1) small molecule agonists, cell-based qHTS assay (AID 1963589); also: nearly all actives have a fitted effect of over 35% in size
How it was run: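 Agonist-mode qHTS in CHO cells stably carrying human muscarinic M1. Intracellular calcium is tracked by fluorescence every second after compound transfer; each compound runs at 15 concentrations in three independent runs.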

[16] = cAMP Responsive Elements (CRE) small molecule agonists, cell-based qHTS assay (AID 1963590)
How it was run: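 Agonist mode qHTS in CRE-bla HEK 293T cells: compounds dosed from DMSO for 3 h at 37 C/5% CO2, followed by LiveBLAzer B/G FRET substrate for 2 h at room temperature.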

[17] = cAMP Responsive Elements (CRE) small molecule antagonists, cell-based qHTS assay (AID 1963591; active = well fitted inhibition curve with a large enough effect in the signal ratio in the repeat runs, not every such curve was filed as active; the % refers to the signal ratio)
How it was run: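 Antagonist mode: test compounds are co-incubated with the adenylyl cyclase activator NKH477 (0.25 uM final) on CRE-bla HEK293T cells for 3 h at 37 °C, followed by LiveBLAzer substrate loading.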

[18] = target: Beta-2 adrenergic receptor (Homo sapiens) (UniProt P07550); assay: Adrenergic beta2 receptor (ADRB2) small molecule antagonists, cell-based qHTS assay (AID 1963592); also: series mostly up to about 92 µM; nearly all actives have a fitted effect of over 50% in size
Beta-2 adrenergic receptor (Homo sapiens), sequence (P07550 whole entry, looked up): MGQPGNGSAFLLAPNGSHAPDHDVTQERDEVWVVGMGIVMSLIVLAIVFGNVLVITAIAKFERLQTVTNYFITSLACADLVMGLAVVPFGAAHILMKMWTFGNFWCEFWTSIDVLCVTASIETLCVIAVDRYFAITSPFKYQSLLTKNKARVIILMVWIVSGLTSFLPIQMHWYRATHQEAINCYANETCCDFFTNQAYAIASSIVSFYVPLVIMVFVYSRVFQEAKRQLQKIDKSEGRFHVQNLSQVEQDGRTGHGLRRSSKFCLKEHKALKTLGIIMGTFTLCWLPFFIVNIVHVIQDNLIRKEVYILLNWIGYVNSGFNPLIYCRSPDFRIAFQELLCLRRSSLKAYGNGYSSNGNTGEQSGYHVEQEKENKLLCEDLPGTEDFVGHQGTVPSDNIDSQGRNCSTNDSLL
How it was run: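 Cells (CHO, stable ADRB2 overexpression) incubated 18-20hr at 37C; compounds added from DMSO; agonist mix (1nM isoproterenol, 100uM IBMX, 25uM Ro-20-1724) added; 0.5hr RT; d2-cAMP and anti-cAMP-cryptate added; 1hr RT; 665/615 nm read.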

[19] = target: D(2) dopamine receptor (Homo sapiens) (UniProt P14416); assay: Dopamine D2 receptor (DRD2) small molecule agonists, cell-based qHTS assay (AID 1963594); also: nearly all actives have a fitted effect of over 35% in size
D(2) dopamine receptor (Homo sapiens), sequence (P14416 whole entry, looked up): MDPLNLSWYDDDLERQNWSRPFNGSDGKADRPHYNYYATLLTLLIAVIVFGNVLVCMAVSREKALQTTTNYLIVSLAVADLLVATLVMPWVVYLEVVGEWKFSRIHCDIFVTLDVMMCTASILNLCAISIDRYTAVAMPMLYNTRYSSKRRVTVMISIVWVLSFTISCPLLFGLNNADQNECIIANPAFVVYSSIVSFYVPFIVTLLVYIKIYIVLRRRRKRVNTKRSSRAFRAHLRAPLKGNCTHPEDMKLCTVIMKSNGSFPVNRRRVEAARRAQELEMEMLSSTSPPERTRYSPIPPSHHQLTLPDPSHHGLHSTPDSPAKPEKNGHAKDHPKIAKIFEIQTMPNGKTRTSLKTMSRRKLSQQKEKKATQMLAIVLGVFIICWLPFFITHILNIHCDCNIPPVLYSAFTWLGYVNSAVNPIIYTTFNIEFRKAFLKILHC
How it was run: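 cAMP accumulation in DRD2-HEK293 cells measured by HTRF after 1 h detection; compounds added 10 min before NKH477 (200nM […]) forskolin-analogue stimulation, 30 min at room temperature, with Ro20-1724 present at 0.1 mM final.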

[20] = target: D(2) dopamine receptor (Homo sapiens) (UniProt P14416); assay: Dopamine D2 receptor (DRD2) small molecule antagonists, cell-based qHTS assay (AID 1963595; active = well fitted inhibition curve with a large enough effect in the signal ratio in the repeat runs, with a control signal flat; the % refers to the signal ratio)
How it was run: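 DRD2-HEK293; 0.1 mM Ro20-1724; cpd 10 min RT; NKH477 200 nM + quinpirole 12 nM, 30 min RT; HTRF cAMP (cAMP-d2/anti-cAMP cryptate), 665/620 nm ratio after 1 h.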
% is scaled to controls: 0 for no effect and ±100 for the full control effect.

CC(C)=CCC/C(C)=C/CC/C(C)=C/CCC(=O)OC/C=C(\C)CCC=C(C)C
inactive: Potency [1] | Potency [2] | Potency [3] | outcome [4] | outcome [5] | Potency [6] | Potency [7] | Potency [8] | Potency [9] | Potency [10] | Potency [11] | Potency [12] | Potency [13] | Potency [14] | Potency [15] | Potency [16] | Potency [17] | Potency [18] | Potency [19] | Potency [20]

N[C@@H](CSCCCO)C(=O)O
inactive: activity change, negative = cytotoxicity [1] 5.92% [at 19 µM] | activity, positive = activation [2] -5.15% [at 19 µM] | activity change [3] -0.573% [at 11.8 µM, stronger effect = higher value] | activation [4] 2.59% [at 15.8 µM] | activation [5] 0.0618% [at 11.8 µM] | activation [6] 1.76% [at 13.5 µM] | activation [7] 4.94% [at 13.6 µM] | activity change, negative = cytotoxicity [8] -3.2% [at 13.5 µM] | activity change, negative = cytotoxicity [9] -10.3% [at 13.5 µM] | activity change, negative = cytotoxicity [10] -10.7% [at 13.5 µM] | activation [11] 9.64% [at 13.5 µM] | activity, negative = inhibition [12] 4.22% [at 12.7 µM] | activation [13] 0.941% [at 15.9 µM] | activity, negative = inhibition [14] -6.77% [at 12.6 µM] | activation [15] -0.169% [at 15.8 µM] | activation [16] 0.961% [at 19 µM] | activity change, negative = inhibition [17] 4.42% [at 18.9 µM] | activity change, negative = inhibition [18] -0.974% [at 19 µM] | activation [19] 5.68% [at 19 µM] | activity change, negative = inhibition [20] 8.57% [at 18.9 µM]

CC(O)CN(CCCN(C)C)CCCN(C)C (stereo not given)
inactive: Potency [1] | Potency [2] | Potency [3] | outcome [4] | outcome [5] | Potency [6] | Potency [7] | Potency [8] | Potency [9] | Potency [10] | Potency [11] | Potency [12] | Potency [13] | Potency [14] | Potency [15] | Potency [16] | Potency [17] | Potency [18] | Potency [19] | Potency [20]

Cc1ccco1
inactive: Potency [1] | Potency [2] | Potency [3] | outcome [4] | outcome [5] | Potency [6] | Potency [7] | Potency [8] | Potency [9] | Potency [10] | Potency [11] | Potency [12] | Potency [13] | Potency [14] | Potency [15] | Potency [16] | Potency [17] | Potency [18] | Potency [19] | Potency [20]

Cc1cc(=O)oc2cc(O[C@@H]3SC[C@@H](O)[C@H](O)[C@H]3O)ccc12
inactive: Potency [1] | Potency [2] | Potency [3] | outcome [4] | outcome [5] | Potency [6] | Potency [7] | Potency [8] | Potency [9] | Potency [10] | Potency [11] | Potency [12] | Potency [13] | Potency [14] | Potency [15] | Potency [16] | Potency [17] | Potency [18] | Potency [19] | Potency [20]

C=CC1CC2C=CC1C2 (stereo not given)
inactive: Potency [1] | Potency [2] | Potency [3] | outcome [4] | outcome [5] | Potency [6] | Potency [7] | Potency [8] | Potency [9] | Potency [10] | Potency [11] | Potency [12] | Potency [13] | Potency [14] | Potency [15] | Potency [16] | Potency [17] | Potency [18] | Potency [19] | Potency [20]

O=CN1CCOCC1
inactive: Potency [1] | Potency [2] | Potency [3] | outcome [4] | outcome [5] | Potency [6] | Potency [7] | Potency [8] | Potency [9] | Potency [10] | Potency [11] | Potency [12] | Potency [13] | Potency [14] | Potency [15] | Potency [16] | Potency [17] | Potency [18] | Potency [19] | Potency [20]
